Compound activity: PubChem, Johns Hopkins Ion Channel Center
KCNQ2 enhance – enhances the rat KCNQ2 potassium channel | 310,000 compounds, 0.54% hits | O88943 | AID 2239 | CHO-K1 KCNQ2, FluxOR thallium flux fluorescence; active compounds read high | B-score at 10 µM;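 active = fluorescence ratio B-score at least 3 SD of library B-scores, with initial fluorescence B-score within 3 of them, cut at about 5.3 in these data; same plate scores as AID 2156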;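 also: B-score of peak minus minimum over baseline fluorescence ratio after K+ and Tl+ stimulus; positive B-score means potentiation of KCNQ2 with more thallium influx and brighter signal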
KCNQ2 block – inhibitors of rat KCNQ2 potassium channel; B-score at 10 µM; O88943; 310,000 compounds, 1.1% hits; AID 2156; CHO-K1 KCNQ2, FluxOR thallium flux, 20 min; active compounds read low;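 active = fluorescence ratio B-score at most minus 3 library SDs, with starting brightness B-score within 2 library SDs, cut at about -5.5 in these data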
Kir21 conf inh – confirmation of mouse Kir2.1 potassium channel inhibitors. shares compounds with KCNQ2 enhance. Kir2.1-expressing cells, FluxOR thallium flux fluorescence; active compounds read low. Tl flux remaining, % of negative control (active compounds read low), % at 10 µM. 2,300 compounds, 41% hits. AID 2032;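 active = Primary-screen hit whose thallium flux fell at least 3 control SD below untreated wells in both duplicates, with normal baseline fluorescence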;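 also: 0% = blank wells without stimulus and 100% = stimulated no-compound controls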
Target sequence (P35561 whole entry, looked up): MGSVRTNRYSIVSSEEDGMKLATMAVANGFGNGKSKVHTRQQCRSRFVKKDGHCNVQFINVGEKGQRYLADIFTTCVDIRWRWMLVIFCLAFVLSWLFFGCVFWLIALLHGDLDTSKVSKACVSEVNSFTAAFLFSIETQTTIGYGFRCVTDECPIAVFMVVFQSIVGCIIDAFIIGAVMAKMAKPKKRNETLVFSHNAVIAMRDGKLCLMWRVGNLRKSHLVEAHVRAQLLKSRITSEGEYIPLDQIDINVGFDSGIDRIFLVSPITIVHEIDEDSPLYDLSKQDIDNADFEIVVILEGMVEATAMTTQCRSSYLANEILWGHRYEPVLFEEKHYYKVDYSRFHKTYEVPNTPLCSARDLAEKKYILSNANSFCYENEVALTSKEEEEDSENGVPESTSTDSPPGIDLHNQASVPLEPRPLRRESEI
HEK293 ctr – parental HEK293 activity in Kir2.1 inhibitor counter-screen; shares compounds with KCNQ2 enhance; parental HEK293 cells, FluxOR thallium flux fluorescence; 0% = unstimulated blank wells; FluxOR signal as % of negative control (100 = no effect), % at 10 µM; 2,300 compounds, 19% hits; AID 2105;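 active = dye signal at least 3 control SD above or below untreated wells in both duplicates, raw fluorescence within 3, either direction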;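 also: percent is based on the flux ratio of peak minus minimum fluorescence over baseline F0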
CHO-K1 Tl ctr – counter-screen for KCNQ2 potentiators: effect in parental CHO-K1 cells | shares compounds with KCNQ2 enhance | FluxOR thallium flux fluorescence; zero = vehicle mean+3SD, 100% = vehicle-minus-blank window | activity increase over 3SD of controls, % at 10 µM | 1,200 compounds, 43% hits | AID 2282;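 active = signal rise of at least 3 SD above the untreated control mean, in both duplicate wells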;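 also: counter screen of KCNQ2 potentiator hits so any rise reflects channel-independent effects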
KCNQ1 pot spec – tests whether KCNQ2 potentiators also act on human KCNQ1; CHO KCNQ1 stable, FluxOR thallium flux fluorescence; beyond 3SD, as % of vehicle-control signal; 1,200 compounds, 28% hits; shares compounds with KCNQ2 enhance; activation over 3SD threshold, % at 10 µM;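 active = fluorescence ratio rise of at least 3 SD of vehicle wells above their mean, in both replicate wells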;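 also: 0% = vehicle mean plus 3 SD and 100% = vehicle minus unstimulated blank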
KCNQ2 pot conf – confirmation of rat KCNQ2 potassium channel potentiators; shares compounds with KCNQ2 enhance; CHO-KCNQ2 cells, FluxOR thallium flux fluorescence; potentiation, less the hit threshold, % at 10 µM; 1,200 compounds, 68% hits; AID 2287;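 active = fluorescence ratio rising 3 SD or more over the vehicle control mean in both replicates, plus primary screen hit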;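 also: peak minus minimum thallium fluorescence divided by baseline after K/Tl stimulus; 0% = vehicle mean plus 3 SD and 100% = vehicle minus unstimulated blank difference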
Kir2-1 sel – tests whether KCNQ2 potentiators also affect mouse Kir2.1 | shares compounds with KCNQ2 enhance | activity over 3SD threshold, % at 10 µM | AID 2345 | HEK293 Kir2.1, FluxOR thallium flux fluorescence | 1,200 compounds, 2% hits;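 active = fluorescence ratio rise of at least 3 SD above the vehicle-control mean, seen in both replicates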;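 also: 0% = vehicle mean plus 3 SD and 100% = vehicle minus no-stimulus blank window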
KCNQ2 W236L pot – rat KCNQ2 W236L mutant potentiation by KCNQ2 potentiators. current increase over 3SD of negative controls (%), active compounds read high, % at 25 µM. 940 compounds, 10% hits. shares compounds with KCNQ2 enhance. CHO KCNQ2-W236L, automated patch clamp current;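 active = current increase at least 3 SD of the untreated controls above them in both duplicate recordings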
Active calls of the source: *; i = inactive; / = not tested or not shown. An excerpt weighted towards active compounds, which were near 1.6% of everything screened.

SMILES	KCNQ2 enhance	KCNQ2 block	Kir21 conf inh	HEK293 ctr	others
C=CCNc1nc(NCc2ccccc2)c(C#N)c2c1CN(C)CC2	/	i	42.0%*	i
Cc1cc(C)cc(OCC(=O)Nc2cnn(CCCC(=O)O)c2)c1	1.73	i	/	/
Cc1ccc2cc(C)c(SCC(=O)Nc3cc(C)on3)nc2c1	0.15	i	/	/
CCN1C(=O)[C@H]2[C@@H](c3ccc(-c4ccc(Cl)c(Cl)c4)c(OC)c3)N[C@@](Cc3ccccc3)(C(=O)OC)[C@H]2C1=O	/	i	/	/
COc1ccc(-c2cc(C(=O)NCC3CCCO3)c3ccccc3n2)cc1 (stereo not given)	0.02	i	/	/
O=C1C(c2ccc(F)cc2)N(C2CCCCC2)C(=O)CN1C1CCCC1 (stereo not given)	/	i	/	/
CCOC(=O)C1CCN(Cc2cccc(OCc3ccccc3)c2)CC1	/	i	20.5%*	i
Cc1ccc(N(C(=O)CNC(=O)c2ccco2)C(C(=O)NC2CCCC2)c2cccnc2)c(C)c1 (stereo not given)	0.35	i	/	/
CC1(C)C(=O)Nc2ccccc2N1C(=O)COC(=O)COc1ccc(C#N)cc1	0.69	i	/	/
COc1ccc(-c2cc(-c3ccccc3)nc(Cl)n2)cc1OC	/	i	/	/
COCCn1c(SCC(=O)Nc2ccc(OC)c(S(N)(=O)=O)c2)nc2ccccc2c1=O	/	i	/	/
CC(COc1ccccc1Cc1ccccc1)N1CCCCC1 (stereo not given)	0.23	i	i	i
CCOCCCN(CCC#N)C(=O)C1CCN(S(=O)(=O)c2ccc(-n3cnnn3)cc2)CC1	/	i	/	/
COc1ccc(Cn2c(/C=C/c3ccccc3)nc3ccccc32)cc1	/	i	/	/
c1ccc(CSc2nnnn2-c2cccc3ccccc23)nc1	/	i	66.5%*	i
CCC(C)NC(=O)C1CCN(S(=O)(=O)c2cccc3nonc23)CC1 (stereo not given)	0.59	i	/	/
O=C(O)c1[nH]c2ccccc2c1CC(=O)N1CCN(c2ccccc2)CC1	/	i	/	/
FC(F)(F)c1cc(-c2ccccn2)nc2cc(-c3ccccc3)nn12	/	i	/	/
Cc1cc(C)c(C)c(S(=O)(=O)NCC(=O)Nc2ccc(F)cc2)c1C	0.06	i	/	/
CN(CC(=O)Nc1ccccc1C(F)(F)F)C(=O)CC1OC(=O)c2ccccc21 (stereo not given)	/	i	/	/
COc1ccc(-n2nc(C(=O)NCC(=O)N3CCN(c4ccccn4)CC3)c3ccccc3c2=O)cc1OC	/	i	/	/
O=C1C=CC(=O)N1Cc1ccccc1	/	i	/	/
Cn1c(=O)cc(SCC(=O)NCC2CCCO2)c2ccc(Cl)cc21 (stereo not given)	6.18*	i	i	i	CHO-K1 Tl ctr=-15.0;KCNQ1 pot spec=92.0*;KCNQ2 pot conf=-9.1;Kir2-1 sel=-49.8
NS(=O)(=O)c1ccc(CNC(=S)NCc2ccc(F)cc2)cc1	/	i	/	/
O=C(COC(=O)CCc1c[nH]c2ccccc12)NC(c1ccccc1)c1ccccc1	/	i	/	/
SMILES	KCNQ2 enhance	KCNQ2 block	Kir21 conf inh	HEK293 ctr	others
Cc1cccc(-c2cc(C(=O)Nc3ccncc3)c3ccccc3n2)c1	/	i	/	/
CCOC(=O)C1CCN(Cc2cccc(Oc3ccccc3)c2)CC1	/	i	27.0%*	i
O=C(NC1CCN(Cc2ccccc2)CC1)c1ccc(Cl)cc1Cl	/	i	76.5%*	i
COc1cc(C(=O)NNC(=O)Nc2ccc([N+](=O)[O-])cc2)cc(OC)c1OC	0.06	i	/	/
CCCCn1nnc(NC(=O)CC23CC4CC(CC(C4)C2)C3)n1	19.7*	i	i	i	CHO-K1 Tl ctr=10.1*;KCNQ1 pot spec=-24.5;KCNQ2 pot conf=59.1*;Kir2-1 sel=-34.1;KCNQ2 W236L pot=i
CCN1CCN(c2nc(S(=O)(=O)c3ccc(C)cc3)c(Cl)s2)CC1	/	i	/	/
O=C(O)c1cccc(-n2nnnc2SCc2ccccn2)c1	/	i	/	/
CCN(CC)CC(=O)Nc1ccc(-c2ccc(NC(=O)CN(CC)CC)c(OC)c2)cc1OC	/	i	/	/
O=C1OC(c2ccccc2)=NC12CC2c1ccc(Cl)cc1 (stereo not given)	/	i	/	/
CCOC(=O)c1sc2ncnc(NCC(c3cccs3)N(C)C)c2c1C (stereo not given)	7.72*	i	i	252.5%*	CHO-K1 Tl ctr=-8.2;KCNQ1 pot spec=0.2*;KCNQ2 pot conf=32.5*;Kir2-1 sel=-28.9;KCNQ2 W236L pot=i
N#CC(C(=O)NC1CC1)c1nc2ccccc2nc1N1CCCC1 (stereo not given)	/	i	/	/
CC(C)(C)c1ccc(OCC(=O)N(c2ccccn2)C2CCCCC2)cc1	/	i	/	/
COc1ccc(/C(C)=N/Nc2cccc(C(=O)O)c2)cc1OC	/	i	/	/
O=c1c2ccccc2nc(SCc2ccc([N+](=O)[O-])cc2)n1-c1ccccc1	/	i	/	/
CN(CC(=O)Nc1ccccc1Oc1ccccc1)Cc1ccccc1F	/	i	/	/
COc1cccc(/C(=N/O)C2CC2c2ccc(Cl)cc2)c1 (stereo not given)	6.66*	i	i	i	CHO-K1 Tl ctr=33.0*;KCNQ1 pot spec=-3.9;KCNQ2 pot conf=8.1*;Kir2-1 sel=-33.3;KCNQ2 W236L pot=i
Cc1ccccc1OCC(=O)NCC(c1cccs1)N1CCOCC1 (stereo not given)	/	i	/	/
Clc1ccc(Nc2ccc(Cl)nn2)cc1	6.63*	i	i	i	CHO-K1 Tl ctr=17.0*;KCNQ1 pot spec=35.7*;KCNQ2 pot conf=13.9*;Kir2-1 sel=-32.8;KCNQ2 W236L pot=25.5%*
COc1ccc(C)cc1Nc1n[n+](-c2ccccc2)c(-c2cc(OC)c(OC)cc2Br)s1	-6.36	-6.36*	53.0%*	i
CC1=C(C(N)=O)C(c2ccc(Cl)c(Cl)c2)n2ncnc2N1 (stereo not given)	0.12	i	/	/
COc1ccc(/C=N\NC(=O)c2cc(O)c(O)c(O)c2)cc1COc1ccc(C(=O)OCC(C)C)cc1	/	i	/	/
CCOC(=O)C1CCN(Cc2cccc(Oc3ccc(Cl)cc3)c2)CC1	/	i	/	/
O=S(=O)(NCc1csc(-c2cccs2)n1)c1ccc(Cl)cc1	/	i	42.5%*	i
O=C(O)c1ccc(NC(=S)N2CCCCC2)cc1	0.58	i	/	/
COc1ccccc1N1CCN(C(=O)c2cc3c(s2)-c2ccccc2OC3)CC1	/	i	/	/
SMILES	KCNQ2 enhance	KCNQ2 block	Kir21 conf inh	HEK293 ctr	others
COC(=O)CN1C(=O)Nc2ccc(Br)cc2C1c1ccccc1 (stereo not given)	6.74*	i	i	i	CHO-K1 Tl ctr=-16.3;KCNQ1 pot spec=-9.8;KCNQ2 pot conf=52.2*;Kir2-1 sel=-47.9;KCNQ2 W236L pot=i
CCOC(=O)C1(CC2CC2)CCN(C(=O)c2cc(C3CC3)nc3ccccc23)CC1	/	i	/	/
O=C(C1=C[C@H](c2ccc(C(F)(F)F)cc2)C[C@H](OCCCCO)O1)N1CCN(Cc2ccc3c(c2)OCO3)CC1	/	i	/	/
Cc1ccc(-c2csc(NC(=O)CCNC(=O)c3ccco3)n2)cc1	/	i	/	/
COC(=O)c1ccccc1S(=O)(=O)N1CCCC(c2nc3c(nnn3Cc3ccc(C)cc3)c(=O)[nH]2)C1 (stereo not given)	/	i	/	/
CC(C)(C)C(=O)Cn1c(=N)n(Cc2ccccc2Cl)c2ccccc21	/	i	/	/
